A selection: hits, their analogues and other compounds. The true share with any hit is near 4.6%.
TRHR enhancer: allosteric enhancers of human TRH receptor | P34981 | TRHR cells, fluo-8 calcium fluorescence, EC20 TRH enhancement | enhancement, % at 2 µM | actives 0.66% (n = 360,000) | AID 493056; in the data active = enhancement above about 30%
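TRHR-expressing cells loaded with fluo-8 calcium dye were read kinetically (ex 480/em 530) during compound addition, then stimulated with an EC20 of TRH (10 nM final). Enhancement of the Gq-mediated intracellular calcium response was scored.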
D1 ag: activates the human D1 dopamine receptor; P21728; HEK293 T-REx D1 cells, calcium flux, agonist mode; activation, % at 2 µM; actives 1% (n = 360,000); AID 504660
Target sequence (P21728 whole entry, looked up): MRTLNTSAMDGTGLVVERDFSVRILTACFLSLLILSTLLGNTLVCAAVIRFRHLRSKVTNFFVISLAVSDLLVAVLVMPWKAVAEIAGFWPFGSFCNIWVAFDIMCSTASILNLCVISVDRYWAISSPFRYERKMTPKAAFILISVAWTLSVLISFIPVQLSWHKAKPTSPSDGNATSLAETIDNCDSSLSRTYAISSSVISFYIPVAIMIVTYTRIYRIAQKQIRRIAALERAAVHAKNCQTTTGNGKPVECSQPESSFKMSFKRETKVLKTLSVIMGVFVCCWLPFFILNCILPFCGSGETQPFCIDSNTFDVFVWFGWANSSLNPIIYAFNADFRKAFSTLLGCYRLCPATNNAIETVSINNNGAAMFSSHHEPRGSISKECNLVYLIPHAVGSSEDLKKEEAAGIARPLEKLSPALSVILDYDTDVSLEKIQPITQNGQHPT
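Agonism was scored from calcium flux recorded over 180 s (1 read/s) after pintool compound addition, following a 10-cycle baseline. Cells were inducible force-coupled HEK293 TREx D1, plated overnight at 30 C and loaded with no-wash calcium dye.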
D1 PAM: potentiators of human D1 dopamine receptor. P21728. actives 0.036% (n = 360,000). potentiation, % at 10 µM. AID 504651. HEK293 TREx D1 cells, calcium flux, dopamine EC20 potentiation; in the data active = potentiation above about 30%
D1 antagonist: blocks dopamine activation of the human D1 receptor. P21728. HEK293 TREx D1 cells, calcium flux, dopamine EC80; active compounds read low. activity change, negative = inhibition, % at 10 µM. actives 3.2% (n = 360,000). AID 504652; in the data active = activity change below about -30%
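Inducible Hek293 Trex D1 cells (tetracycline, overnight, 30 C). Calcium dye 30–90 min RT. Antagonist mode: EC80 dopamine added after 180 s compound read.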
TRHR agonist: agonists of human TRH receptor; P34981; TRHR cells, calcium flux fluo-8, FDSS agonist mode; activation, % at 2 µM; actives 0.18% (n = 360,000)
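TRHR-expressing cells loaded with fluo-8 calcium dye; 23 nL library compound pin-transferred, kinetic FDSS fluorescence (Ex 480/Em 530) recorded about 180 s for agonist-induced calcium release, before a 10 nM TRH EC20 addition for potentiator mode.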
Epigenetic reg: epigenetic control regulation, reporter derepression; murine LDR cells, GFP reporter derepression, 30 h; Potency, µM (top dose mostly 53.9 µM), actives largely listed as activators; actives 0.2% (n = 280,000); AID 1865; active = well fitted activation curve with a large enough effect; inconclusive = small, poorly fitted or top-dose-only effect; note: nearly all actives have a fitted effect of over 60% in size
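Murine LDR cells bearing a silenced CMV-driven GFP reporter were exposed to compound for 30 h at 37 C. After PBS washes, GFP-positive cells (20-120 um objects) counted by laser-scanning microplate cytometry.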
Numbers stand for hits; 0 = inactive; ? = inconclusive; - = no result shown. Cut-off read from the data, not from the text of the source, unless noted: active = activation above about 30%; inactive = the rest.

SMILES | TRHR enhancer | D1 ag | D1 PAM | D1 antagonist | TRHR agonist | Epigenetic reg
Cc1ccc2ncccc2c1NS(=O)(=O)c1ccccc1 | 0 | 0 | 0 | 0 | 0 | 0
COc1ccc(C(=O)Nc2ccccc2N2CCOCC2)cc1[N+](=O)[O-] | 0 | 0 | 0 | -32 | 0 | 0
O=C(Cn1c(=O)n(Cc2ccc(F)cc2)c(=O)c2sc3ccccc3c21)NCc1ccccc1Cl | 0 | 0 | 0 | 0 | 0 | 0
Cc1cc(C)cc(NC(=O)N2CCC3(CC2)Oc2ccccc2C(=O)N3Cc2ccccc2F)c1 | 0 | 0 | 0 | 0 | 0 | 0
O=C(NCc1ccc(Cl)cc1)c1ccc(CSCc2cccc(Cl)c2)o1 | 0 | 39.3 | 0 | 0 | 0 | 0
COc1ccc(CCC(=O)NNC(=O)Nc2cccc(Cl)c2)cc1 | 0 | 0 | 0 | 0 | 0 | -
CCOC(=O)c1cc(-c2ccc(C)cc2)n(CCC(=O)Nc2nc3c(C)cccc3s2)c1C | 0 | 0 | 0 | 0 | 0 | 0
O=C(CCSc1ccccc1)Nc1ccc(OCc2ccccc2)cc1 | 0 | 0 | 0 | -30.0 | 0 | 0
O=C(CCCCn1c(=O)c2ccccc2n(CC(=O)Nc2ccccc2)c1=O)NCc1ccccc1Cl | 0 | 0 | 0 | 0 | 0 | 0
Cc1c(C#N)c(N)nc2c3c(sc12)NC(=O)CC3c1ccc(F)cc1 (centres undefined) | 0 | 0 | 0 | -31.0 | 0 | 0
Cc1ccc(C(=O)N2CC=C(c3ccccc3)CC2)s1 | 0 | 0 | 0 | 0 | 0 | -
Cc1ccc(N=C2SC(C(=O)O)CC(=O)N2C)cc1C (centres undefined) | 34.4 | 0 | 0 | 0 | 0 | 0
CCCn1nnc(NC(=O)c2cc3ccccc3o2)n1 | 0 | 0 | 0 | 0 | 0 | 0
Nc1ccc(Sc2cnn(-c3ccccc3)c(=O)c2Cl)cc1 | 36 | 0 | 0 | 0 | 0 | 0
CCOC(=O)c1noc2ncn(Cc3ccc([N+](=O)[O-])cc3)c(=O)c12 | 0 | 0 | 0 | 0 | 0 | 0
C/C(=N\NC(=O)C(O)c1ccccc1)c1ccc(Br)s1 (centres undefined) | 38 | 0 | 0 | 0 | 0 | -
CCOc1ccc(N(CC(=O)Nc2ccc3c(c2)OCO3)S(=O)(=O)c2ccccc2)cc1 | 0 | 0 | 0 | -46 | 0 | 0
COc1ccc(C2SCCN2C(=S)Nc2cccc(C(F)(F)F)c2)cc1 (centres undefined) | 0 | 56.3 | 0 | -35.6 | 0 | 0
N#Cc1nc(Nc2cc(F)cc(F)c2)nc(NC2CCCC2)n1 | 0 | 0 | 0 | 0 | 0 | -
CCOC(=O)C1=C(C)Nc2ccccc2N=C1NC(=O)Cc1ccc(OC)cc1 | 0 | 0 | 0 | -81.0 | 0 | 0
CCCCN(C)C(=O)c1ccc2c(=O)n3nc(Nc4cc(C)ccc4C)sc3nc2c1 | 0 | 0 | 0 | -67.9 | 0 | 0
Nc1nc(-c2ccccn2)nc(N)c1Cc1ccc(Cl)cc1Cl | 0 | 34 | 51 | 0 | 0 | 0
NC(=O)CSc1nnc(Cc2csc(Nc3ccccc3)n2)n1Cc1ccccc1 | 0 | 0 | 0 | 0 | 0 | 0
CCOc1ccc(CC(=O)NCCc2sc3nc(-c4ccc(OC)cc4)nn3c2C)cc1 | 0 | 0 | 0 | - | 0 | 0
CCCCNC(=O)C1CC(c2cccc(F)c2)=NO1 (centres undefined) | 0 | 0 | 0 | -45 | 0 | 0
SMILES | TRHR enhancer | D1 ag | D1 PAM | D1 antagonist | TRHR agonist | Epigenetic reg
COc1ccc(NC(=O)Cn2ncc(Cl)c(Cl)c2=O)cc1S(=O)(=O)N1CCOCC1 | 0 | 0 | 0 | -40 | 0 | 0
Cc1c(C(=N)C(C#N)C#N)c(=N)oc2c1ccc1ccccc12 | 0 | 0 | 0 | -41 | 0 | 0
COc1ccccc1NC(=O)C1CCCN(S(=O)(=O)c2c(C)noc2C)C1 (centres undefined) | 0 | 0 | 0 | 0 | 0 | -
CCOC(=O)c1c(Nc2ccc(F)cc2)nnc(-c2ccccc2)c1-c1ccccc1 | 0 | 0 | 0 | 0 | 0 | 0
CCOc1ccc(NC(=O)CN2CCN(Cc3ccccc3)S2(=O)=O)cc1 | 0 | 0 | 0 | 0 | 0 | 0
C/C(O)=c1/cnc2nc3ccccc3n2c1=O | 0 | 0 | 0 | -44 | 0 | 0
O=c1cc(-c2ccccc2)nc(Cc2c(Cl)cccc2Cl)[nH]1 | 31.2 | 0 | 0 | 0 | 0 | -
O=C(NCCCN1CCCC1)Nc1ccc(F)cc1 | 0 | 0 | 0 | 0 | 0 | -
C=CCn1c(Cc2nc3ccc(Cl)cc3[nH]2)n[nH]c1=S | 0 | 0 | 0 | 0 | 0 | 0
CCNC(=S)N1CCN(c2nc(-c3cccc(OC)c3)cs2)CC1 | 0 | 0 | 0 | -30.2 | 0 | -
O=C(Nc1cc(Cl)ccc1Cl)c1ccc(-c2ccccc2)cc1 | 0 | 0 | 0 | -34 | 0 | 0
COc1ccc(CC(CC(=O)O)C(=O)Nc2ccc(Cl)c(Cl)c2)cc1 (centres undefined) | 0 | 0 | 0 | -31 | 0 | -
Cn1c(=O)c2c(ncn2CCO)n(C)c1=O | 0 | 0 | 0 | 0 | 0 | 0
CC(C)Oc1ccc(C(=O)Nc2ccc(S(=O)(=O)N3CCN(C)CC3)cc2)cc1 | 0 | 0 | 0 | -53 | 0 | -
CCOc1ccccc1NS(=O)(=O)c1c(C(=O)OC)sc2cccc(F)c12 | 0 | 0 | 0 | 0 | 0 | 0
Cc1ccc(S(=O)(=O)c2cn(Cc3ccccc3)c3cc(N4CCCC4)c(F)cc3c2=O)cc1C | 0 | 0 | 0 | 0 | 0 | 0
CCc1ccccc1NC(=O)CN(c1cc(C(F)(F)F)ccc1Cl)S(=O)(=O)c1ccccc1 | 0 | 0 | 0 | 0 | 0 | 0
COc1ccc(N2C(=O)C(CC(=O)Nc3ccc(Cl)cc3)N(Cc3ccc4c(c3)OCO4)C2=O)cc1 (centres undefined) | 0 | 0 | 0 | 0 | 0 | 0
Cc1cc(C)n(CCCN2CCC(C(=O)Nc3cccc(-c4cccc(F)c4)c3)CC2)n1 | 0 | 34 | 0 | -58 | 0 | -
O=CNCc1nc2ccccc2n1CCCc1ccccc1 | 0 | 0 | 0 | 0 | 0 | -
O=C(COc1ccccc1)NCC(c1ccco1)N1CCN(c2ccc(F)cc2)CC1 (centres undefined) | 0 | 0 | 0 | -64 | 0 | -
O=C(COc1ccc(F)cc1)Nc1ccc2c(c1)OCCO2 | 0 | 0 | 0 | 0 | 0 | -
CCc1sc(C(=O)Nc2ncccc2C)cc1C | 30.0 | 0 | 0 | 0 | 0 | -
CCN(C(=O)CSc1nc2ccccc2n1CCc1ccccc1)C1CCS(=O)(=O)C1 (centres undefined) | 0 | 0 | 0 | 0 | 0 | 0
